NS1 inh: qHTS Assay for Inhibitors of Influenza NS1 Protein Function. Potency, µM (top dose mostly 46.1 µM). 270,000 tested, 0.4% active. AID 2326, 2010; also: actives are rising curves; nearly all actives have a fitted effect of over 50% in size
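In this qHTS, NS1 from influenza A is expressed in budding yeast, where it slows growth. Cells are switched from glucose to 2% galactose medium (pH 6.0, -URA), treated with compound, and growth recovery is read at OD600.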
SARS PLpro yeast: qHTS of Yeast-based Assay for SARS-CoV PLP | Potency, µM (top dose mostly 32.9 µM), actives largely listed as activators | S. cerevisiae expressing SARS-CoV PLpro, growth rescue | 330,000 tested, 0.19% active; also: nearly all actives have a fitted effect of over 55% in size
CHX counter: Cycloheximide Counterscreen for Small Molecule Inhibitors of Shiga Toxin; cell reporter, cycloheximide protein synthesis inhibition counterscreen; max response, %; 300,000 tested, 12% active; AID 2314, 2010; in the data active = max response mostly above about 13%, no sharp cut-off; inactive = mostly below about 14%; also: read at 38.3 µM for the half of the compounds with a filed dose
Shiga toxin inh: A qHTS for Small Molecule Inhibitors of Shiga Toxin; Vero cells, Shiga toxin protein synthesis inhibition reporter; inhibition, % at 38.7 µM; AID 2315, 2010; 290,000 tested, 9.2% active; in the data active = inhibition mostly above about 28%, no sharp cut-off; inactive = mostly below about 43%
A number is an active result; . = inactive; ? = inconclusive; / = no result shown; + = active, no number. A selection: hits, their analogues and other compounds. The true share with any hit is near 12%. Unless noted, calls follow the shape of the full dose curve.

SMILES | NS1 inh | SARS PLpro yeast | CHX counter | Shiga toxin inh
C/C(=N\N=c1/sc2ccccc2n1C)c1ccccn1 | / | . | 78.0 | 68.6
Cc1ccc(C(=O)NC(=S)Nc2c(C)ccc3nsnc23)cc1 | . | 12.6µM | . | .
CCC(NC(=O)c1cc(COc2ccc(Cl)cc2OC)on1)c1ccncc1 (stereo not given) | . | . | 38 | 76
NNC(=O)C=C1CCN(c2ncc(C(F)(F)F)cc2Cl)CC1 | . | . | 18.3 | .
Cc1cc(C)c(C#N)c(SCc2ccc(C(=O)O)cc2)n1 | . | . | . | .
CCCOC(=O)c1ccc(-c2ccc(C=O)o2)cc1 | . | . | 44 | 139
CCc1ccccc1NS(=O)(=O)c1cc(C)ccc1OC | . | . | . | .
CC(=O)c1ccc(NC(=O)c2cc(Cl)sc2Cl)cc1 | . | . | 39.7 | 31.6
NC(=O)c1cccc(-c2cc(Nc3ccc(OC(F)(F)F)cc3)ncn2)c1 | . | . | 13 | .
OC1CCN(Cc2cccc3ccccc23)CC1 | . | . | . | .
COc1ccccc1C(=O)Nc1ccc(N2CCN(S(C)(=O)=O)CC2)cc1 | . | . | . | 37.1
COc1ccc(-c2nc3ccccc3s2)cc1O | . | . | . | .
COc1ccc(OCCSc2ncccn2)cc1 | . | . | 46 | 113
Cc1csc(=O)n1CC(=O)Nc1ccc(Cl)c(Cl)c1 | / | . | / | /
COc1cccc(C(=O)NCC(=O)N/N=C/c2ccc3c(c2)OCO3)c1 | . | . | 44 | 83
Cc1ccccc1-n1c(SCC(N)=O)nc2sc(-c3ccccc3)cc2c1=O | . | . | . | .
O=C(CC1SC(N2CCOCC2)=NC1=O)Nc1ccc(Cl)c(C(F)(F)F)c1 (stereo not given) | / | . | / | /
Cc1cc2c(s1)c1cnn(Cc3ccc(C(C)C)cc3)c(=O)c1n2C | / | / | . | .
CCCc1cc(NCCCn2ccnc2)n2nc(C)c(-c3ccccc3)c2n1 | . | . | . | .
Cn1nccc1C(=O)Oc1ccc(/C=N/NC(=O)c2ccccc2O)cc1 | / | . | . | 75
O=C(Nc1nc2c(Cl)cccc2s1)c1ccc([N+](=O)[O-])o1 | . | . | . | /
Cc1cc(=O)oc2cc(NC(=O)c3cccc(S(=O)(=O)N(C)C)c3)ccc12 | . | . | 28.5 | 65.6
O=C(N/N=C\c1cccnc1)c1ccc(Cl)cc1Cl | . | . | 31 | 54
CC(CCc1ccccc1)NC(=O)CN1CCN(c2ccccc2)CC1 (stereo not given) | . | . | . | .
COc1cccc(C(=O)NNC(=O)C(=O)Nc2ccc(C)cc2)c1 | . | . | . | .
SMILES | NS1 inh | SARS PLpro yeast | CHX counter | Shiga toxin inh
CN(Cc1nc2c(s1)CCCC2)C(=O)CCc1nnc(-c2ccccc2)o1 | . | . | 23 | 61
Cc1cccc(-n2c(O)c(C=Nc3ccccc3O)c3ccccc3c2=O)n1 | . | . | . | .
O=C1/C(=C\c2ccc(O)c(O)c2)N=C2CCCCCN12 | . | . | 17.2 | 105.7
CSCc1ccc(C(=O)NC(C)c2cnn(-c3ccccn3)c2C)o1 (stereo not given) | . | . | 24 | 48
O=C1CCCN2N=C(SCC(=O)N3CCCCC3)SC2=N1 | . | . | . | .
Oc1cccc(C=NCc2ccccc2)c1 | . | . | . | .
CCOC(=O)C(CCCP(=O)(c1ccccc1)c1ccccc1)(NC(C)=O)C(=O)OCC | . | . | . | .
CCOP(=O)(OCC)c1ccc2c(c1)C(=O)c1ccccc1CC2 | / | . | / | /
Cc1ccc(N2CCN(S(=O)(=O)c3ccc4oc(=O)ccc4c3)CC2)cc1Cl | . | . | . | .
CC(=O)Nc1ccc(C(=O)N/N=C/c2ccccc2OCc2ccccc2)cc1 | . | . | . | .
COc1ccc(/C=C/C(=O)NC(CCSC)C(=O)O)cc1 (stereo not given) | / | . | . | .
CC(C)(C)c1csc(NC(=O)c2cccnc2)n1 | . | . | 13 | .
Cc1sc2nc(-c3ccccn3)[nH]c(=O)c2c1-c1ccccc1 | / | . | 71 | 114
O=C(c1ccco1)N1CCN(C(=O)C2CC(c3ccccc3F)=NO2)CC1 (stereo not given) | . | . | . | .
O=C(N/N=C/c1cn(CC(=O)N2CCOCC2)c2ccccc12)c1cccnc1 | . | . | 21 | .
COc1ccc(CCN2CC(C(=O)N(C)CCOc3ccccc3)CCC2=O)cc1 (stereo not given) | . | . | 25.9 | .
COc1ccc(N2CCN(CCNC(=O)c3ccc4c(c3)[nH]c(=S)n3c5ccccc5nc43)CC2)cc1 | / | . | . | .
O=C(CN1CCOCC1)Nc1ccc(C2CCCCC2)cc1 | . | . | 39 | .
Cc1ccc(NC(=O)N(C2=NCC(C)S2)c2ccccc2)cc1 (stereo not given) | . | / | / | /
COc1ccc(-c2csc(Nc3cccnc3)n2)cc1OC | . | . | . | +
CCNC(=O)CN(c1ccc(Cl)cc1)S(=O)(=O)c1ccccc1 | . | . | . | .
Cc1cc(-c2ccccc2)nc(N/N=C/c2ccc(O)cc2O)n1 | . | . | 23 | 91
C=C(C)C1CC=C(C)/C(=N/NC(=O)C2CC2c2ccccc2)C1 (stereo not given) | / | . | . | .
COc1cc2oc(-c3ccc(O)cc3)cc(=O)c2c(O)c1OC | . | . | 10.1 | .
CCOC(=O)CNc1nc(Cl)nc(N2CCCCC2)n1 | . | . | 12.3 | .
SMILES | NS1 inh | SARS PLpro yeast | CHX counter | Shiga toxin inh
O=c1c2ccccc2nc(-c2ccccc2)n1-c1ccccc1O | . | . | . | .
CC1CN(S(=O)(=O)c2ccccc2)C(C)N1C(=O)N1CCOCC1 (stereo not given) | . | . | . | .
O=C1C[C@H]2[C@H](CO)[C@@H](OC(=O)c3ccc(-c4ccccc4)cc3)C[C@H]2O1 | . | . | 50 | 109
Cc1cc(NC(=O)COC(=O)c2cc(S(=O)(=O)N(C)c3ccccc3)ccc2Cl)no1 | . | . | . | .
Cc1cc(C)c2sc(NNC(=O)C3COc4ccccc4O3)nc2c1 (stereo not given) | . | . | . | .
O=C(Nc1nnc(SCc2ccccc2)s1)c1cccc([N+](=O)[O-])c1 | . | . | . | .
CCN(CC)c1ccc(/C=c2\sc3nc4ccccc4n3c2=O)c(O)c1 | / | . | . | 38.0
COc1cc(SC)ccc1C(=O)NCCOc1c(C)cc(C)cc1C | . | . | . | .
Cc1ccc(C(=O)COC(=O)c2cccc(NC(=O)c3ccc([N+](=O)[O-])cc3[N+](=O)[O-])c2)cc1 | . | . | 35.7 | 136.3
O=C(CC1C(=O)NCCN1CC1CCCCC1)NCc1cc(F)ccc1F (stereo not given) | . | . | . | .
CSc1nc2ccc(S(=O)(=O)N(C)C)cc2s1 | . | . | . | .
Oc1ccc(Br)cc1C=Nc1ccc(Cl)cc1 | / | . | . | .
N#Cc1cc2c(N)c(C(=O)Nc3ccccc3)sc2nc1N | . | . | 36 | 90
O=C(N/N=C/C(Br)=C/c1ccccc1)c1n[nH]c2c1CCC2 | . | . | 41.5 | 145.4
CCC1(c2ccccc2)NC(=O)N(CC(=O)Nc2ccc(S(=O)(=O)NC3=NCCCCC3)cc2)C1=O (stereo not given) | / | . | / | /
CCC(=O)Nc1cc2nn(-c3ccc(C)cc3)nc2cc1C | / | . | 44 | 109
O=C(COC(=O)Cc1ccc(Br)cc1)Nc1ccc(Cl)cn1 | / | . | / | /
Cc1ccccc1C(=O)Nc1ccc(Br)cn1 | . | . | 49.1 | 90.5
Cc1cc(Br)ccc1NCc1ccccn1 | . | . | 30.8 | 67.3
Cc1cccc(-n2ncc3c2CCCC3NC(=O)CC(F)(F)F)c1C (stereo not given) | . | . | . | .
